A selection: hits, their analogues and other compounds. The true share with any hit is near 1.1%.
Y pestis TopoI – Y. pestis Topo-I inhibition via cleavage products. Y. pestis Topo-I cleavage product accumulation, plate reader. activity, % at 10 µM. actives 0.064% (n = 360,000); in the data active means activity above about 50%, passing the limit was not always enough
PrPC surface inh – reduces human prion protein on the cell surface; inhibition, % at 13.8 µM; cell surface PrPC, TR-FRET read-out; P04156; actives 0.43% (n = 370,000); in the data active means inhibition above about 24%
CCHF vOTU inh – blocks the CCHF virus ovarian tumor domain protease; CCHFV vOTU protease, Pep-AMC fluorescence; inhibition, % at 11.5 µM; actives 0.55% (n = 370,000); in the data active means inhibition above about 30%
BH1578 lux ind – inducers of Vibrio cholerae quorum light production without autoinducers. V. cholerae BH1578 lux reporter, luminescence, 6 h. activation, % at 18.7 µM. actives 0.16% (n = 350,000); in the data active means activation mostly above about 9.7%, no sharp cut-off
PrPC confirm – confirmation of inhibitors of cell surface human prion protein. shares compounds with PrPC surface inh. cell surface PrPC level, TR-FRET. inhibition, % at 13.8 µM. actives 65% (n = 1,500). AID 743200; in the data active means inhibition above about 25%
LD9 tox – LD9 cell cytotoxicity, PrPc inhibitor counter-screen | shares compounds with PrPC surface inh | LD9 cells cytotoxicity, luminescence viability | inhibition, % at 13.8 µM | actives 29% (n = 1,500); in the data active means inhibition above about 9.5%
Of the large screens only hits and unclear results are named; the others gave an inactive call (follow-up assays come after a bar, where shown).

Cc1ccc2c(c1)CCCN2C(=O)NC1CCCCC1	none
Cc1ccc(C2=CCN(C)C(=O)N2c2ccccc2)cc1	none (no result: Y pestis TopoI, BH1578 lux ind)
C=CC#CC[N+]1(CC#Cc2ccccc2)CCOCC1	PrPC surface inh 38.2 | PrPC confirm 43.9 | LD9 tox inactive
COc1ccc(C(=O)N2CC3(C)C4CCC3(C)C2(C#N)C4)cc1OC (stereo not drawn)	none
CCc1cc2cccc(C)c2nc1SCC(=O)NNC(=O)c1ccco1	PrPC surface inh 70.7 | PrPC confirm 98.1 | LD9 tox inactive
O=c1c2ccccc2c(/C=N/n2cnnc2)c(O)n1-c1ccccc1	none
CCCC(=O)c1ccc(OCc2cn(CC(=O)c3ccc(O)cc3)nn2)cc1	PrPC surface inh 28 | PrPC confirm inactive | LD9 tox inactive
O=C(O)CSc1ccnc2cc(Cl)ccc12	PrPC surface inh 47 | PrPC confirm 90 | LD9 tox inactive
COc1ccc(NS(=O)(=O)c2ccc(-c3cnc(C4CC4)o3)cc2)cc1OC	PrPC surface inh 32 | PrPC confirm inactive | LD9 tox 23
COC(=O)c1ccc(C(=O)OC)c(NC(=O)CN(C)Cc2ccc(Cl)c(Cl)c2)c1	none
COc1cccc2c(NCc3ccccc3)nc(-n3c(N)nc4ccccc43)nc12	PrPC surface inh 70 (no result: Y pestis TopoI, CCHF vOTU inh, BH1578 lux ind) | PrPC confirm 49 | LD9 tox 98
Cc1ccc2c(Cl)c(C(=O)NCc3cccnc3)sc2c1	PrPC surface inh 29 | PrPC confirm 43 | LD9 tox inactive
c1ccc(-c2nnc(-c3ccccn3)nc2NC2CCCCC2)cc1	PrPC surface inh 38 | PrPC confirm 33 | LD9 tox 45
c1ccc2[nH]c(CSc3ncnc4c3oc3ccccc34)nc2c1	PrPC surface inh 29 | PrPC confirm 26 | LD9 tox inactive
CC(CN1CCCC1)OC(=O)Cc1ccc(Cl)cc1 (stereo not drawn)	none
Cc1cc(C)c(S(=O)(=O)Nc2cccc(S(=O)(=O)N3CCOCC3)c2)c(C)c1	PrPC surface inh 27 | PrPC confirm inactive | LD9 tox inactive
CCN(c1ccccc1)S(=O)(=O)c1cccc(C(=O)NCC2(N(C)C)CCCCC2)c1	none
O=c1c2ccccc2nc2n1C(CSCc1ccc(Cl)cc1)CS2 (stereo not drawn)	PrPC surface inh 25.6 | PrPC confirm inactive | LD9 tox 14.0
Cc1ccccc1C(=O)NNC(=O)C(=O)Nc1cccc(Cl)c1C	none
COc1ccc(C(=O)c2ccccc2)c2c(O)ccc(C(=O)c3ccccc3)c12	none
CCOc1ccccc1NC(=O)Nc1ccccn1	none
COC(=O)CSc1ccnc2cc(Cl)ccc12	PrPC surface inh 68 | PrPC confirm 92 | LD9 tox inactive
Cc1ccc(S(=O)(=O)N(C)C)cc1NC(=O)c1cncc(Br)c1	PrPC surface inh 27 | PrPC confirm inactive | LD9 tox inactive
CC1Cn2c(nnc2-c2cc3ccccc3cc2O)S1 (stereo not drawn)	none
O=C(Nc1ccc(S(=O)(=O)Nc2nccc(C3Cc4ccccc4C(=O)O3)n2)cc1)c1ccccc1 (stereo not drawn)	none
COc1cc2ccccc2cc1C(=O)Nc1ccc(C)cc1	none
O=C(Nc1nc(-c2ccccn2)cs1)c1ccc(F)c(S(=O)(=O)N2CCOCC2)c1	PrPC surface inh 27.3 | PrPC confirm 33.0 | LD9 tox 17.6
Cc1ccc(-n2c(-c3ccc(Br)cc3)c[n+]3c2CCc2ccc4cccnc4c2-3)cc1	PrPC surface inh 25 | PrPC confirm 31 | LD9 tox 46
COC(=O)Cc1c(C)c2ccc(O)c(CNCc3ccc(OC)c(OC)c3)c2oc1=O	PrPC surface inh 25 | PrPC confirm inactive | LD9 tox inactive
CCN(CC(=O)NC1CCS(=O)(=O)C1)S(=O)(=O)c1ccc2ccccc2c1 (stereo not drawn)	none
Nc1nc2c(c(=O)[nH]1)C(c1cccc3ccccc13)C1=C(N2)c2ccccc2C1=O (stereo not drawn)	none
O=C1NC[C@H](CCCCN2C[C@H](Cc3ccc(O)cc3)N(CC3CCCCC3)C(=O)C2=O)N(CC2CCCCC2)C1=O	PrPC surface inh 25.4 (no result: Y pestis TopoI, BH1578 lux ind) | PrPC confirm inactive | LD9 tox inactive
CCOC(=O)c1c(-c2ccccc2)csc1NC(=O)CSc1nncs1	PrPC surface inh 42 | PrPC confirm 39 | LD9 tox inactive
NS(=O)(=O)c1ccc(NC(=O)CSc2ncccn2)cc1	none
Cc1nn(Cc2ccccc2)c2sc(C(=O)NCc3cccnc3)cc12	PrPC surface inh 24 | PrPC confirm inactive | LD9 tox inactive
Cc1cc2cc(CNC(=O)Nc3cccc(Cl)c3)ccc2n1C	PrPC surface inh 35.4 | PrPC confirm 44.0 | LD9 tox inactive
CCS(=O)(=O)c1ncc(Cl)c(C(=O)Nc2ccc(C)cc2)n1	PrPC surface inh 42 | PrPC confirm 44 | LD9 tox 85
COc1cc2ccccc2cc1C(=O)Nc1ccc(Cc2ccncc2)cc1	PrPC surface inh 30 | PrPC confirm inactive | LD9 tox 19
Cc1cc(NC(=O)c2ccc3sc([C@@H]4O[C@H](CO)[C@H](O)[C@H](O)[C@H]4O)nc3c2)no1	none
CC1CCCCN1C(=O)c1ccc(COc2ccc([N+](=O)[O-])cc2)o1 (stereo not drawn)	none
O=[N+]([O-])c1ccc(N2CCCCC2)cc1	none
CC(=O)Nc1ccc(Nc2nc(-c3ccccc3)nc3ccccc23)cc1	PrPC surface inh 30 | PrPC confirm inactive | LD9 tox 17
CCc1noc(C)c1C(=O)Nc1ccc(C#N)cc1	none
CCOC(=O)c1c(NC(=O)COc2ncnc3ccccc23)sc(C(C)=O)c1C	PrPC surface inh 28.8 | PrPC confirm 36.1 | LD9 tox inactive
CCOc1ccc2[nH]c(C)c(CN3CCOCC3)c(=O)c2c1	PrPC surface inh 32 | PrPC confirm inactive | LD9 tox inactive
CCOc1ccccc1NC(=O)Nc1ccc(Cl)cc1	PrPC surface inh 25.9 | PrPC confirm inactive | LD9 tox inactive
Cc1cc[n+](-c2[nH]c(=O)sc2/C=N/N=C(\[O-])c2ccccc2)cc1	none
CN(C1=C(N2CCOCC2)C(=O)c2ccccc2C1=O)c1ccccc1	none
O=[N+]([O-])c1ccc(N2CCN(CC3CCCCC3)CC2)cc1	PrPC surface inh 51 | PrPC confirm inactive | LD9 tox inactive
C=CCNC(=O)c1onc(CSc2ccccc2)c1C(=O)O	none
O=C(NC1CCCCC1)C(c1ccco1)N(C(=O)C(F)(F)F)C1CC1 (stereo not drawn)	none
CCOC(=O)C1CCN(c2ncnc3c2cnn3-c2ccc(OC)cc2)CC1	none
O=C(CSc1nc2ccccc2c(=O)n1-c1cccc(C(F)(F)F)c1)NC1CC1	none
COc1ccc(-n2ncc3c(N4CCC(C(N)=O)CC4)ncnc32)cc1	PrPC surface inh 36.5 | PrPC confirm 29.2 | LD9 tox inactive
O=C(Nc1ccc(N2CCN(C(=O)c3ccc(Cl)cc3)CC2)cc1)c1cccnc1	none
